# Measured values published in PubChem BioAssay AID1053119 (Broad Institute, 2014).
# Potency and affinity values are given separately. Records with an inconclusive call do not appear. Values without a mark were called inactive.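 How the source made its calls: active means signal loss from cell killing with fitted potency at or below twice the top valid dose; inconclusive means flat drop of 30 to 70%, or unreliable curve fit; inactive means opposite direction, flat within 30%, or weaker potency.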
# Assay: A549 cell cytotoxicity, dose response, cytotoxicity control, cherry-picks, 26 µM top dose (AID 1053119);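 further: 0% = neutral control wells and -100% = 10 µM mitoxantrone wells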
# Conditions: A549 viability, CellTiter-Glo ATP luminescence, 72 h; series mostly up to 26 µM; activity change, negative = cytotoxicity: at the top concentration
row,Structure (SMILES),"activity change, negative = cytotoxicity"
1,CCOc1ccccc1NC(=O)c1c(NC(=O)CCC(=O)O)sc2c1CCCCC2,-16.4%
2,C[C@H](CO)N1C[C@H](C)[C@H](CN(C)C(=O)c2cccc(F)c2)Oc2ncc(-c3ccccc3)cc2C1=O,-4.04%
3,C[C@@H]1CN([C@@H](C)CO)C(=O)c2cc(-c3ccccc3)cnc2O[C@@H]1CN(C)C(=O)c1cccc(F)c1,-10.3%
4,CC(C)Cc1nnc(NC(=O)CSc2nc(N)cc(=O)[nH]2)s1,-9.89%
5,Cc1cccc(N2CCN(S(=O)(=O)c3cn(C)cn3)CC2)c1C,-6.39%
6,CCN(Cc1ccncc1)C(=O)c1ccc2c(c1)S(=O)(=O)c1ccccc1C2=O,-3.23%
7,O=C(NCCS(=O)(=O)N1CCN(c2ccc(F)cc2)CC1)c1ccc(Br)o1,-7.54%
8,Cc1ccc([N+](=O)[O-])cc1NC(=O)CN(C(=O)c1ccccc1Cl)C1CCCCC1,-14%
9,Cc1c(NC(=O)c2ccc3nsnc3c2)cccc1[N+](=O)[O-],-0.314%
10,CO[C@@H]1CN(C)C(=O)c2ccc(NC(=O)c3ccc(-c4ccccc4)cc3)cc2OC[C@@H](C)NC[C@@H]1C,-9.52%
11,O=c1c2cc(N3CCOCC3)ccc2[nH]c(=S)n1Cc1ccc(Cl)cc1,0.921%
12,COc1ccc(-c2csc(CCn3nc(C)cc3C)n2)cc1OC,-10.7%
13,O=C(Nc1cc(Sc2nc3ccccc3s2)cc([N+](=O)[O-])c1)c1ccccc1F,-8.23%
14,O=C(Nc1ccccc1F)N1C[C@H]2[C@@H](c3ccccc31)[C@H](CO)N2C(=O)C1CC1,1.68%
15,Nc1nc(-c2cc3c(cc2Cl)OCCO3)cs1,-2.27%
16,c1ccc2[nH]c(SCc3cn4cccnc4n3)nc2c1,9.45%
17,COCC(=O)Nc1ccc2c(c1)C(=O)N(C)[C@H]1CC[C@H](CC(=O)NCc3ccccc3Cl)O[C@H]1CO2,-11.8%
18,CCOC(=O)c1nnn(-c2ccc(OC)cc2)c1N,-2.2%
19,CO[C@H]1CN(C)C(=O)c2cc(NC(=O)Nc3cc(Cl)cc(Cl)c3)ccc2OC[C@H](C)NC[C@@H]1C,8.32%

row,Structure (SMILES),"activity change, negative = cytotoxicity"
1,COc1cccc(-c2ccc3c(c2)[C@H]2[C@H](CCN2S(=O)(=O)c2cccc(OC)c2)[C@H](CO)N3)c1,-8.97%
2,COC(=O)c1cn(CC(=O)NCc2ccco2)c2ccccc12,0.072%
3,C[C@H]1CN([C@@H](C)CO)C(=O)c2cc(NC(=O)CCCN(C)C)ccc2O[C@H]1CN(C)Cc1ccc(-c2ccccc2)cc1,6.67%
4,O=S(=O)(c1ccccc1F)N1CC[C@@H]2[C@@H](CO)Nc3ccc(-c4cccc(F)c4)cc3[C@@H]21,-9.85%
5,O=C(Nc1nc(-c2ccncc2)cs1)C1COc2ccccc2O1 (stereo not drawn),-13.6%
6,COCC(=O)Nc1ccc2c(c1)C(=O)N(C)[C@H]1CC[C@@H](CC(=O)NCc3ccccc3Cl)O[C@H]1CO2,-4.72%
7,COc1ccccc1CNc1nc(NCc2cnc(C)cn2)c2sccc2n1,0.101%
8,C[C@@H]1CN([C@H](C)CO)C(=O)c2cc(-c3ccccc3)cnc2O[C@@H]1CN(C)C(=O)c1cccc(F)c1,1.57%
9,COc1cccc(-c2ccc3c(c2)[C@@H]2[C@@H](CCN2S(=O)(=O)c2cccc(OC)c2)[C@@H](CO)N3)c1,-1.38%
10,COCC(=O)Nc1ccc2c(c1)C(=O)N(C)[C@@H]1CC[C@@H](CC(=O)NCc3ccccc3Cl)O[C@H]1CO2,1.05% [at 23.5 µM]
11,COCC(=O)Nc1ccc2c(c1)C(=O)N(C)[C@@H]1CC[C@@H](CC(=O)NCc3ccccc3Cl)O[C@@H]1CO2,-6.21% [at 23.5 µM]
12,Cc1ccc(S(=O)(=O)N2CC3(C)CN(S(=O)(=O)c4ccc(C)cc4)CC(C)(C2)C3=O)cc1,-4.34%
13,Cc1ccc(N(CC(=O)NCc2ccco2)S(=O)(=O)c2ccccc2)cc1,-5.49%
14,C[C@H](CO)N1C[C@H](C)[C@H](CN(C)C(=O)Nc2cccc3ccccc23)Oc2c(NC(=O)Nc3ccc(C(F)(F)F)cc3)cccc2C1=O,2.92%
15,COC(=O)C[C@H]1CC[C@H]2[C@@H](COc3ccc(NC(=O)Cc4cccs4)cc3C(=O)N2C)O1,4.07%
16,C[C@H]1CN([C@@H](C)CO)C(=O)c2cc(-c3ccccc3)cnc2O[C@@H]1CN(C)C(=O)c1cccc(F)c1,-5.97%
17,COC(=O)C[C@@H]1CC[C@@H]2[C@@H](COc3ccc(NC(=O)Cc4cccs4)cc3C(=O)N2C)O1,6.73%
18,N#Cc1ccc(-c2ccc3c(c2)[C@@H]2[C@@H](CCN2S(=O)(=O)c2cccc(F)c2)[C@H](CO)N3)cc1,-4.73%
19,C[C@H](O)C#Cc1ccc2c(c1)O[C@H](CN(C)C)[C@H](C)CN([C@H](C)CO)S2(=O)=O,14.7%
